Source: PubChem (Columbia University Molecular Screening Center)
The list is not random: actives were taken first. Their share in the collection is about 1.3%.
IL1B cytotox – HUVEC cytotoxicity counter-screen, IL-1B stimulated. HUVEC cell count loss, Hoechst imaging. cell count reduction, % at 2 µM. 0.41% of 94,000 active. AID 845;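 active = cell count reduction more than 3 SD above the screen-wide mean, cut at about 70% in these data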;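 also: normalized per plate to untreated control cells as the no-loss baseline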
IL1B NFkB inh – blocks IL-1B driven NFkB nuclear translocation in HUVEC cells; HUVEC IL-1B NFkB p65 nuclear translocation imaging; inhibition, % at 2 µM; 0.43% of 94,000 active; AID 796;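 active = inhibition above about 30% together with a positive call from visual inspection of the well image, limit read from the data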;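 also: nuclear over cytoplasmic p65 intensity ratio measured by imaging; 0% = IL-1B stimulated DMSO wells and 100% = unstimulated DMSO wells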
INS promoter inh – TRM-6 insulin promoter activity inhibition | TRM-6 cells (human fetal islet line), insulin promoter-eGFP reporter, imaging; reporter expression induced with tamoxifen | 0.9% of 130,000 active | inhibition, % at 2 µM | AID 1273;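 active = inhibition above the mean plus 3 SD, with well images judged a real hit on visual review, cut at about 60% in these data, passing the limit was not always enough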
IL1B NFkB pot – enhances IL-1B driven NFkB nuclear translocation | 0.3% of 94,000 active | activation, % at 2 µM | HUVEC IL-1B NFkB p65 nuclear translocation imaging;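 active = activation above 40%, about the mean plus 3 SD, also judged a hit on visual image review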;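 also: percent activation is computed from the nuclear over cytoplasmic p65 intensity ratio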
An asterisk follows results filed as active.

Screening CCNc1c2c(nc3ccccc13)CC(C)(C)CC2=O returned IL1B cytotox 79*, IL1B NFkB inh 97*, INS promoter inh inconclusive and IL1B NFkB pot -97.
For COC(=O)c1cc(-c2ccc(Cl)cc2Cl)n[nH]1 the results were INS promoter inh 78*.
Screening O=Cc1cc2ccccc2nc1SCc1ccc(Cl)cc1 returned IL1B cytotox 56, IL1B NFkB inh -5, INS promoter inh 50 and IL1B NFkB pot 5.
For CC(NC(=O)c1ccccc1)c1ccc(Br)cc1 (stereo unspecified) the results were INS promoter inh 88*.
For CN(C)c1cccc(C(=O)OCC(=O)Nc2nccs2)c1 the results were INS promoter inh 37.
For O=C(CN1CCCN(Cc2ccc(F)cc2Cl)C1=O)NC1CCCC1 the results were INS promoter inh -27.
CC(NC(=O)C12CC3(C)CC(C)(CC(C)(C3)C1)C2)C(=O)O (stereo unspecified) was read as INS promoter inh 71*.
`Clc1ccc2c(N/N=C/c3cccnc3)ccnc2c1` gave INS promoter inh 93*.
For CCOc1ccc2nc(NC(=O)CN3CCC(n4nnc5cc(C(F)(F)F)ccc54)CC3)sc2c1 the results were IL1B cytotox -2, IL1B NFkB inh 5, INS promoter inh 77* and IL1B NFkB pot -5.
For Cc1nc2nc3c(c(=O)n2[nH]1)CCC3 the results were INS promoter inh 19.
For Cn1c(=O)oc2cc(S(=O)(=O)Nc3ccc4c(c3)OCCO4)ccc21 the results were IL1B cytotox 92*, IL1B NFkB inh 98*, INS promoter inh -314 and IL1B NFkB pot -98.
For CCc1nnc(NS(=O)(=O)c2ccc(Nc3ccc4nonc4c3[N+](=O)[O-])cc2)s1 the results were INS promoter inh 33.
Screening Cc1ccc(Oc2ccc(-c3nc(N)nc(N)n3)cc2)cc1 returned IL1B cytotox 86*, IL1B NFkB inh 97*, INS promoter inh -59 and IL1B NFkB pot -97.
Cc1noc(C)c1CSc1nnc2c(C)cc3ccccc3n12 was read as IL1B cytotox 20, IL1B NFkB inh -8, INS promoter inh -9 and IL1B NFkB pot 8.
`Cc1cc(C)c(S(=O)(=O)N(CC(=O)N2CCOCC2)C2CCCCC2)c(C)c1` gave IL1B cytotox 75*, IL1B NFkB inh 7, INS promoter inh -31 and IL1B NFkB pot -7.
Screening O=C(O/N=C1/CCCc2occc21)c1ccccc1 returned IL1B cytotox 72*, IL1B NFkB inh 1, INS promoter inh -21 and IL1B NFkB pot -1.
Screening S=C(Nc1ccc2cn[nH]c2c1)Nc1ccccc1Cl returned INS promoter inh 64*.
For COc1cccc(NC(=O)CSCC(=O)Nc2ccccc2)c1 the results were IL1B cytotox -41, IL1B NFkB inh 23, INS promoter inh 4 and IL1B NFkB pot -23.
Screening Cc1occc1C(=O)NC(C)C1CCCO1 (stereo unspecified) returned IL1B cytotox 16, IL1B NFkB inh 8, INS promoter inh 23 and IL1B NFkB pot -8.
`O=C(CS(=O)Cc1ccccc1Cl)Nc1ccccc1Cl` (stereo unspecified) gave INS promoter inh -43.
For O=C(O)c1cc(-c2ccco2)nc2ccc(Br)cc12 the results were INS promoter inh 77*.
Screening O=C(NCc1ccccn1)C(=O)NCc1ccccn1 returned INS promoter inh 80*.
Screening COc1ccccc1NC(=O)C/C(C)=N/NC(=O)COc1c(Br)cc(Br)cc1OC returned INS promoter inh -6.
For CCOC(=O)c1[nH]c(C)c(C(=O)NC2CCCCC2)c1C the results were IL1B cytotox -2, IL1B NFkB inh -39 and IL1B NFkB pot 39.
For Cn1c(C(=O)NCCCN2CCCCCC2)cc2c(=O)n(C)c3ccccc3c21 the results were IL1B cytotox 22, IL1B NFkB inh 1 and IL1B NFkB pot -1.
For COc1cccc(Oc2ccc(N/C=C/C(=O)C(C)(C)C)cc2)c1 the results were INS promoter inh 75*.
CCC(=O)NC1CCN(C(=S)NC)CC1 was read as INS promoter inh -40.
Screening Cc1oc(-c2cc(F)ccc2F)nc1CN1CCN(C)C(=O)[C@@H]1C returned INS promoter inh -96.
Cc1ccc(-n2cc(CNCCc3ncc(C)[nH]3)c(-c3ccc(F)cc3)n2)cc1 was read as INS promoter inh -7.
Screening Cc1csc(=N)n1-c1ccc(Cl)cc1 returned IL1B cytotox -26, IL1B NFkB inh 9, INS promoter inh 91* and IL1B NFkB pot -9.
For CC(C)Nc1nc(NC(C)C)nc(N(C)n2cnnc2)n1 the results were IL1B cytotox -11, IL1B NFkB inh -8, INS promoter inh 27 and IL1B NFkB pot 9.
Screening O=C(CSc1nncs1)Nc1ccc(S(=O)(=O)N2CCCC2)cc1 returned INS promoter inh -36.
Cn1c(=S)n(CCC(=O)O)c2ccccc21 was read as INS promoter inh 11.
Screening COc1ccc(C2OCC3(CO2)SC(=O)NC3=O)cc1 (stereo unspecified) returned INS promoter inh 73*.
`COc1cc(SC)ccc1C(=O)OC(C)C(=O)NC1CCCC1` (stereo unspecified) gave INS promoter inh 0.
`COc1ccccc1CC(NC(C)=O)C(=O)NC1CCN(C(=O)c2ccc([N+](=O)[O-])cc2)CC1` (stereo unspecified) gave INS promoter inh 57.
Screening O=C(NCCO)c1ccc2[nH]c3c(c2c1)CCCC3 returned IL1B cytotox -33, IL1B NFkB inh -2, INS promoter inh inconclusive and IL1B NFkB pot 2.
CCCc1nccn1S(=O)(=O)c1cc(OC)ccc1OC was read as IL1B cytotox 6, IL1B NFkB inh -7, INS promoter inh 75* and IL1B NFkB pot 7.
Screening CC1CN(c2nc(-c3ccccc3)nc3ccccc23)CC(C)O1 (stereo unspecified) returned IL1B cytotox -23, IL1B NFkB inh -16, INS promoter inh 92* and IL1B NFkB pot 16.
`CCCCCCCCCOC(=O)C(CC(=O)O)N1CCOCC1` (stereo unspecified) gave IL1B cytotox -29, IL1B NFkB inh -8, INS promoter inh 68* and IL1B NFkB pot 7.
For O=C(CN1C(=O)c2ccccc2C1=O)Nc1sc2c(c1C(=O)NCc1ccco1)CCCC2 the results were IL1B cytotox 25, IL1B NFkB inh -16, INS promoter inh 92* and IL1B NFkB pot 16.
Cc1ccc(N=Nc2c(C)[nH][nH]c2=O)c(C)c1 was read as IL1B cytotox -3, IL1B NFkB inh 6, INS promoter inh 73* and IL1B NFkB pot -6.
For CC(C(=O)OCC(=O)Nc1ccc(S(=O)(=O)N2CCCCC2)cc1)N1C(=O)c2ccccc2C1=O (stereo unspecified) the results were IL1B cytotox 3, IL1B NFkB inh 1, INS promoter inh 47 and IL1B NFkB pot -1.
